Measurements as given in PubChem BioAssay AID845 (Columbia University Molecular Screening Center, 2007).
Out of some 94,000 compounds screened, about 390 (0.41%) were called active. The list comes from a sample in which actives are over-represented; it also holds similar structures and randomly drawn compounds. A number with no mark means an inactive call.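 How the source made its calls: active means cell count reduction more than 3 SD above the screen-wide mean (cut at about 70% in these data); inactive means the rest.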

Test: HUVEC cell count loss after compound exposure – imaging, Hoechst nuclear count, IL-1B stimulus, cytotoxicity control for IL-1B NFkB translocation project, primary screen (AID 845);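 further: normalized per plate to untreated control cells as the no-loss baseline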
Conditions: IL-1B stimulated, at 2 µM, active compounds read high

Q: Which cell count reduction does the source give for `COc1ccc(-c2cc(C(=O)n3cnc4ccccc43)c3ccccc3n2)cc1` here?
A: -10%

Q: With `O=C(c1ccc(CN2CCOCC2)cc1)N1CCN(c2ccccc2F)CC1` as the compound, how does the cell count reduction read?
A: 2.7%

Q: For `OC(CN1C2=NCCCN2c2ccccc21)c1ccc(Br)cc1` (stereo not given), which cell count reduction is on record?
A: 8.9%

Q: Which cell count reduction does the source give for `CC/C(O)=N\S(=O)(=O)c1ccc(N=NN(C)C)cc1` here?
A: -5.3%

Q: With `COC(=O)C(C)C1Sc2ccccc2NC1=O` (stereo not given) as the compound, how does the cell count reduction read?
A: 90.9% (active)

Q: Which cell count reduction does the source give for `O=C1c2ccccc2C(=O)c2c1cccc2N1CCN(CCO)CC1` here?
A: -12.4%

Q: For `CN1CCN(S(=O)(=O)c2ccc(N3CCN(S(=O)(=O)c4cccs4)CC3)nc2)CC1`, which cell count reduction is on record?
A: -0.9%

Q: For `C=C(C)C(=O)Nc1cccc(C(C)=O)c1`, which cell count reduction is on record?
A: 1.7%

Q: With `O=C(NC1=NCCS1)[C@H](Cc1ccccc1)N1C(=O)c2ccccc2C1=O` as the compound, how does the cell count reduction read?
A: -5.1%

Q: With `Cc1[nH]n(-c2cccc(Cl)c2)c(=O)c1-c1ccc(Cl)cc1` as the compound, how does the cell count reduction read?
A: -1.3%

Q: For `CCN(CC)C(=O)CSc1nnc(CNc2ccc(F)cc2)n1Cc1ccco1`, which cell count reduction is on record?
A: -17.8%

Q: Which cell count reduction does the source give for `COc1cc(C)nc(N2CCCC(C(=O)NCC(C)C)C2)n1` (stereo not given) here?
A: -46.9%

Q: For `O=C1/C(=C\Nc2ccccc2)CCN1c1ncccn1`, which cell count reduction is on record?
A: -32.2%

Q: Which cell count reduction does the source give for `COCCCNC(NC(=O)c1ccc(C)cc1)C(Cl)(Cl)Cl` (stereo not given) here?
A: -35.5%

Q: With `O=C(Nc1cccn(Cc2c(Cl)cccc2Cl)c1=O)c1ccc(Cl)cc1` as the compound, how does the cell count reduction read?
A: -1.3%

Q: With `Cc1c(C(=O)NCc2ccccc2)cnn1-c1ccccc1` as the compound, how does the cell count reduction read?
A: -8.5%

Q: With `NC(=O)CSc1oc(-c2cccs2)nc1S(=O)(=O)c1ccccc1` as the compound, how does the cell count reduction read?
A: 72.9% (active)

Q: Which cell count reduction does the source give for `COc1ccc(OC)c(C(=O)CSc2nnc(-c3cccs3)o2)c1` here?
A: -23.7%

Q: With `Cc1nc(SCC(=O)c2ccccc2)c([N+](=O)[O-])[nH]1` as the compound, how does the cell count reduction read?
A: -10.8%

Q: Which cell count reduction does the source give for `O=C(Nc1nnc(SCc2ccccc2)s1)c1ccco1` here?
A: -6.4%

Q: With `COc1ccc2c(c1OC)C(=O)c1ccccc1C2=O` as the compound, how does the cell count reduction read?
A: -3.8%

Q: Which cell count reduction does the source give for `COc1ccc(C(C#N)Nc2ccc(C)cc2)cc1` (stereo not given) here?
A: -28.6%

Q: For `C=C(C)c1cccc(C(C)(C)NC(=O)N2CCN(c3ncccn3)CC2)c1`, which cell count reduction is on record?
A: 22.8%

Q: With `O=C(NCC(=O)N(Cc1cccs1)C(C(=O)NC1CCCCC1)c1ccco1)c1cccs1` (stereo not given) as the compound, how does the cell count reduction read?
A: 24.1%

Q: Which cell count reduction does the source give for `Cc1cc(C)c(OCC(=O)N/N=C/c2ccco2)c(C)c1` here?
A: 19.3%
